Data reported in PubChem BioAssay.
The other results are listed elsewhere or left out. Values without a mark were called inactive. Calls of active or inactive are those of the source.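 How the source made its calls: active means average inhibition above a cutoff equal to the mean inhibition of all tested compounds plus one SD (cut at about 70% in these data); inactive means the rest.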

The compounds below were run against Photoreceptor-specific nuclear receptor (Homo sapiens) (UniProt Q9Y5X4) (assay: NR2E3 agonist confirmation in cells, cell-based, luminescence, CHO-S two-hybrid (AID 624378;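 further: 0% = DMSO in NR2E3 cells and 100% = DMSO in cells lacking NR2E3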)). Conditions: CHO-S mammalian two-hybrid NR2E3-NCOR, luciferase luminescence; at 3.98 µM; hits give high values.
Chain of Photoreceptor-specific nuclear receptor (Homo sapiens) (Q9Y5X4 whole entry, looked up): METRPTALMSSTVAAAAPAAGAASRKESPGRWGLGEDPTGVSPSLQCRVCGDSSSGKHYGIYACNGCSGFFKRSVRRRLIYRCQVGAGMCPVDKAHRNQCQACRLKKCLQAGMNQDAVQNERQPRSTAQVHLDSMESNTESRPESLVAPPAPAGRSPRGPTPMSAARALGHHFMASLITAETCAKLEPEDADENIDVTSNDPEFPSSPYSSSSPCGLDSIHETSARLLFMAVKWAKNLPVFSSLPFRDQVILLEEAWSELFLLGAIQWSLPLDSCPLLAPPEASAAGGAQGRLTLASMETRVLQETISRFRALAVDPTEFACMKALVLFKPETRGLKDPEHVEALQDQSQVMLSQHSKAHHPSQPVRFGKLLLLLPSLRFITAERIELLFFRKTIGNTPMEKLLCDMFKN
For `COc1ccc(S(=O)(=O)NCCCCOc2ccc(Cl)cc2)cc1`, the inhibition was 97.5% (active).
`CCCNc1ncnc2sc(C)c(C)c12` showed an inhibition of 27.8%.
Compound `CSc1ncccc1C(=O)Nc1nc2ccc(F)cc2s1` has an inhibition of 68.5%.
`COc1ccc(-n2c(C)cc(C(=O)CSc3nnc(-c4cccs4)o3)c2C)cc1` gave an inhibition of 61.9%.
`Cc1ccc(CS(=O)(=O)c2ncc(Cl)c(C(=O)Nc3nnc(C)s3)n2)cc1` showed an inhibition of 30.6%.
`CN(C(=O)CN1CCN(c2cc(-c3ccc(OCc4ccccc4)cc3)ncn2)CC1)c1ccccc1` showed an inhibition of 51.3%.
`COCCNc1nc(-n2nc(C)cc2C)nc2sc3c(c12)CCCC3` showed an inhibition of -8.21%.
In the case of `Oc1ccc(Br)cc1/C=N/Nc1ccccn1`, the inhibition is reported as 99.3% (active).
`CCOC(=O)N1CCN(C(=O)c2ccc(S(=O)(=O)Nc3cccc(C(F)(F)F)c3)cc2)CC1` gave an inhibition of 65.8%.
`CN(C)C(=S)N=c1ssc(=S)n1Cc1ccco1` was tested, and the inhibition was -16.6%.
`OC[C@@H]1CN(Cc2ccc(-c3ccccc3)cc2)C[C@H](n2cnc3c(NC4CCCC4)ncnc32)O1` was tested, and the inhibition was 94.9% (active).
`c1ccc(C(=NNc2nc3ccccc3s2)c2ccccn2)cc1` showed an inhibition of 22.6%.
With `COc1cc(CC(=O)Nc2nc(-c3ccc(F)c(F)c3)cs2)cc(OC)c1OC` the inhibition was 94.2% (active).
For `COc1ccc(CNc2ncnc3ccccc23)cc1`, the inhibition was 82.4% (active).
In the case of `O=C(Nc1nnc(-c2ccccc2)o1)c1cc(-c2cccs2)nc2ccccc12`, the inhibition is reported as 98.3% (active).
Compound `Cc1ccc(OCC(=O)c2cc(C)n(Cc3ccco3)c2C)c([N+](=O)[O-])n1` has an inhibition of 67.8%.
`COc1ccc(CC(=O)Nc2nc(-c3ccc(F)c(F)c3)cs2)cc1OC` was tested, and the inhibition was 98% (active).
For `O=C(/C=C/c1ccc([N+](=O)[O-])o1)NNC(=O)c1ccc(F)cc1`, the inhibition was 83.5% (active).
With `COc1cccc(CNS(=O)(=O)c2ccc3c(c2)CC(C)N3C(=O)C2CCC2)c1` (stereo not given) the inhibition was 73.3% (active).
`COc1ccc(CNS(=O)(=O)c2ccc(-c3cnc(C4CC4)o3)cc2)cc1` gave an inhibition of 48.2%.
`CSc1nsc(SC)c1NC(=O)OC1CCCCC1` showed an inhibition of -5.88%.
For `CCCOc1ccccc1C1CC(=O)Nc2cc3c(cc21)OCO3` (stereo not given), the inhibition was 28.9%.
In the case of `COc1ccccc1CNc1nc(Nc2ccccc2Cl)c2sccc2n1`, the inhibition is reported as 93.1% (active).
`Cn1nccc1C(=O)NC1CCCc2c1cnn2-c1ccccc1F` (stereo not given) was tested, and the inhibition was 93.7% (active).
With `Cc1cc(C(=O)NC2CCCc3c2cnn3-c2cccc(C)c2C)c(C)o1` (stereo not given) the inhibition was 72.7% (active).
`COc1ccc(C(=O)NNC(=S)NC(=O)c2ccccc2[N+](=O)[O-])cc1` was tested, and the inhibition was 3.63%.
Work on `O=S(=O)(c1cccc(Cn2nnc(-c3ccc(F)cc3)n2)c1)N1CCOCC1` yielded an inhibition of 34.9%.
In the case of `COC(=O)c1sccc1NC(=O)CSc1ccccc1NS(=O)(=O)c1cc(Cl)ccc1Cl`, the inhibition is reported as 84% (active).
In the case of `CCCc1cc(=O)[nH]c(SCC(=O)Nc2sc3c(c2C#N)CCCC3)n1`, the inhibition is reported as 15.4%.
`CCN(CC)S(=O)(=O)c1ccc(N(C)Cc2ccc(C(F)(F)F)cc2)nc1` gave an inhibition of 34.6%.
`Cc1cccc(NS(=O)(=O)c2ccc(-c3cnc(C4CC4)o3)cc2)c1` was tested, and the inhibition was 53.5%.
`COc1ccc(C(=O)NC2CCCc3c2cnn3-c2cccc(C)c2C)c(OC)n1` (stereo not given) was tested, and the inhibition was 89.6% (active).
With `CCn1c(CNC(=O)c2cc(OC)c(OC)c(OC)c2)cc2cc(C)ccc21` the inhibition was 85.2% (active).
In the case of `COc1ccccc1-n1nnnc1S(=O)(=O)Cc1ccc(Cl)cc1`, the inhibition is reported as 10.2%.
With `CCOC(=O)N1CCN(C(=O)C2CCN(c3ncnc4c3sc3cccc(F)c34)CC2)CC1` the inhibition was 92% (active).
`CC(=O)c1c(C)[nH]c(C(=O)COC(=O)c2cccc(S(=O)(=O)N(C)c3ccccc3)c2)c1C` gave an inhibition of 23.8%.
With `Cc1ccnc(NC(=O)C2CCN(S(=O)(=O)c3c(C)c(C)cc(C)c3C)CC2)c1` the inhibition was 83.3% (active).
In the case of `Cn1c(Cc2cccc3ccccc23)nnc1SCC(=O)N1CCN(c2cccc(Cl)c2)CC1`, the inhibition is reported as 78.1% (active).
`Cc1nc2c(OCc3cccc(Cl)c3)cccn2c1N(C)CC1CC1` showed an inhibition of 1.83%.
With `COc1cccc(CNc2nc(NCc3ccccc3OC)nc3ccsc23)c1` the inhibition was 82% (active).
